# Laboratory results from PubChem BioAssay (NCATS).
# Where “and” joins values, the source holds several entries; their conditions need not be identical. Identical values can stand only once. Results filed as inconclusive are left out. Calls of active or inactive are those of the source. Unless noted, calls come from the whole dose curve; as a rule, active = well fitted curve in the direction sought with a large enough effect; inconclusive = small, poorly fitted or top-dose-only effect, or another doubt; inactive = no such curve, though single readings can be large; an effect the other way counts as inactive or inconclusive.
# How the values were obtained:
# [1] = molecular target: Cytochrome P450 2C9 (Homo sapiens) (UniProt P11712); test: Cytochrome P450 family 2 subfamily C member 9 (CYP2C9) small molecule antagonists: luciferase biochemical (cell-free) qHTS assay (AID 1645842; active = well fitted curve in the direction sought with a large enough effect in the repeat runs; an effect the other way counts as inactive or inconclusive; note: nearly all actives have a fitted effect of over 55% in size; for activity change, negative = inhibition: % is set by controls: 0 for no effect and ±100 for the full control effect); conditions: P450-Glo CYP2C9 enzyme assay, luciferin luminescence; series mostly up to 57.4 µM
# How it was run: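 P450-Glo CYP2C9 system: proluciferin substrate with enzyme in mix containing 0.4% BSA, 10 min at room temperature, then NADPH regeneration solution added and incubated 1 h at 37C. Detection reagent stopped reaction; luminescence read after 20 min as RLU.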
# [2] = Primary qHTS for inhibitors of nuclear receptor binding SET domain protein 2 (NSD2) in an isogenic RCH-ACV NSD2 p.E1099K mutant (9B) (AID 1645876); conditions: RCH-ACV NSD2 E1099K (9B) viability, CellTiter-Glo, 72 h; series mostly up to 44.9 µM; note: nearly all actives have a fitted effect of over 70% in size
# [3] = Primary qHTS for inhibitors of nuclear receptor binding SET domain protein 2 (NSD2) in an RCH-ACV wild type WT cells (2C) (AID 1645877); conditions: RCH-ACV (leukaemia line) NSD2 WT (2C) viability, CellTiter-Glo, 72 h; series mostly up to 44.9 µM; note: nearly all actives have a fitted effect of over 70% in size
# [4] = molecular target: N-terminal Xaa-Pro-Lys N-methyltransferase 1 (Homo sapiens) (UniProt Q9BV86); test: Confirmatory qHTS for Inhibitors of N-terminal methyltransferase 1 (NTMT1): MTaseGlo Assay (AID 1645874); conditions: NTMT1 enzyme, MTase-Glo SAH luminescence; series mostly up to 100 µM; note: nearly all actives have a fitted effect of over 65% in size;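 for activity change, negative = inhibition: luminescence from SAH made as NTMT1 methylates SPKRIA peptide using SAM; 0% = DMSO control and -100% = no-enzyme control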
# How it was run: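 Enzyme mix (125 nM NTMT1, 100 uM SAM) + compound, 15 min RT; + 1 uM SPKRIA, 30 min RT, dark; MTase-Glo reagent 30 min, detection solution 30 min; luminescence. % inhibition vs no-enzyme/DMSO controls, 4-parameter Hill fit.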
# [5] = molecular target: Catechol O-methyltransferase (Homo sapiens) (UniProt P21964); test: Confirmatory Screen for Target Class Profiling of Small Molecule Inhibitors of Methyltransferases (AID 1745852; calls by dose curve; for activity change, negative = inhibition: % is set by controls: 0 for no effect and ±100 for the full control effect); conditions: MTase-Glo luminescence, SAH detection, recombinant enzyme; measured here: COMT max response; stronger effect = lower value
# [6] = molecular target: Guanidinoacetate N-methyltransferase (Homo sapiens) (UniProt Q14353); test: as above; conditions: MTase-Glo luminescence, SAH detection, recombinant enzyme; activity change, negative = inhibition: at 57.3 µM (top of the series) unless noted; series mostly up to 57.3 µM
# [7] = molecular target: Nicotinamide N-methyltransferase (Homo sapiens) (UniProt P40261); test: as above; conditions: MTase-Glo luminescence, SAH detection, recombinant enzyme; measured here: NNMT max response; stronger effect = lower value
# [8] = molecular target: Phenylethanolamine N-methyltransferase (Homo sapiens) (UniProt P11086); test: as above; conditions: MTase-Glo luminescence, SAH detection, recombinant enzyme; measured here: PNMT max response; stronger effect = lower value
# Potency is the fitted concentration of half-maximal effect.
# Chain of Cytochrome P450 2C9 (Homo sapiens) (P11712 whole entry, looked up): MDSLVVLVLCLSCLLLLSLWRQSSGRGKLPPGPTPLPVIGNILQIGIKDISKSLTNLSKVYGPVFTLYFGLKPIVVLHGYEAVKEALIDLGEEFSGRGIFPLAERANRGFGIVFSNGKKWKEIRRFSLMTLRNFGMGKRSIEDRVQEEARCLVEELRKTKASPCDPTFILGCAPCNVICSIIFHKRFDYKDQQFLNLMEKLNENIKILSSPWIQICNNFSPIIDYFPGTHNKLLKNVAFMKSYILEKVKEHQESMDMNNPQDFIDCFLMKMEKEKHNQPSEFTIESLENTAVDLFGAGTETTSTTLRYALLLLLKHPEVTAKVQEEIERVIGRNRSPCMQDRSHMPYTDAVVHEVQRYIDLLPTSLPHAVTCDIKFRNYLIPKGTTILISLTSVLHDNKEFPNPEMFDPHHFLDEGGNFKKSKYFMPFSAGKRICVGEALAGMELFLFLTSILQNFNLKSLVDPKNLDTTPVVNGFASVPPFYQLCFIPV
# Chain of Phenylethanolamine N-methyltransferase (Homo sapiens) (P11086 whole entry, looked up): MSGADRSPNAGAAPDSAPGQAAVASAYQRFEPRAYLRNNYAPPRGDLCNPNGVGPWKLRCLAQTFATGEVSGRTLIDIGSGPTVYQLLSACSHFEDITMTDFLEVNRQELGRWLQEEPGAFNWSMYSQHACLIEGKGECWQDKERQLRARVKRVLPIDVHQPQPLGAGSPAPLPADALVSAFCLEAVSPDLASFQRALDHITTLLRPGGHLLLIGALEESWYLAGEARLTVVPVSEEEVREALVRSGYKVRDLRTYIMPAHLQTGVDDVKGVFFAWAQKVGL
# Chain of Nicotinamide N-methyltransferase (Homo sapiens) (P40261 whole entry, looked up): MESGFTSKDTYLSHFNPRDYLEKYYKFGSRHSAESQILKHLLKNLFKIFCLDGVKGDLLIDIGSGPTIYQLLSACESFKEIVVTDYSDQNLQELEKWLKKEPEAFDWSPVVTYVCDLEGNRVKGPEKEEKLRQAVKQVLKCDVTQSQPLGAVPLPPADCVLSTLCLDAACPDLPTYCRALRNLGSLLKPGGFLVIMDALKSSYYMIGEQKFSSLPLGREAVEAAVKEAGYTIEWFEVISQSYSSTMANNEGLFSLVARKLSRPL
# Chain of Catechol O-methyltransferase (Homo sapiens) (P21964 whole entry, looked up): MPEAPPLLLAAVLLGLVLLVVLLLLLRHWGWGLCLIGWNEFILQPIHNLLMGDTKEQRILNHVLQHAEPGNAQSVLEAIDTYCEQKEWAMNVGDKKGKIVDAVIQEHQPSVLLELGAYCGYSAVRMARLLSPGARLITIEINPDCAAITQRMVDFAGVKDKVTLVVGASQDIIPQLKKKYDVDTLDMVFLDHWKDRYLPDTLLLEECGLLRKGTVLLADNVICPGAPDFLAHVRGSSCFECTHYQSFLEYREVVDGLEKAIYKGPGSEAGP
# Chain of N-terminal Xaa-Pro-Lys N-methyltransferase 1 (Homo sapiens) (Q9BV86 whole entry, looked up): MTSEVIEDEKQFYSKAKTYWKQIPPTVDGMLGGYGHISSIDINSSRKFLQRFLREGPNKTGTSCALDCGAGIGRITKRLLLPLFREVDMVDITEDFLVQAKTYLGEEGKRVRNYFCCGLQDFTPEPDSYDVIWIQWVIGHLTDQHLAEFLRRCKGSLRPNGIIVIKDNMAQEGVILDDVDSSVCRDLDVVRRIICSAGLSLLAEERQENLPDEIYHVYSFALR
smiles,measurement,setting,value
COc1cc2ncnc(Nc3ccc(O)c(Br)c3)c2cc1OC,Potency,[1],5.35 µM (active)
same,Potency,[2],11.6 µM (active) and 10.5 µM (active)
same,Potency,[3],13 µM (active) and 14.8 µM (active)
NCC(CNc1nc(Nc2cccc(NC(=O)N3CCCC3)c2)ncc1I)C(=O)c1cccs1 (configuration not stated),Potency,[4],22.4 µM (active)
same,Potency,[2],1.15 µM (active)
same,Potency,[3],2.58 µM (active)
same,activity,[5],-3.81%
same,"activity change, negative = inhibition",[6],0%
same,activity,[7],-36.6%
same,activity,[8],-13.7%
CCCCNc1ncc(-c2ccc(CN3CCOCC3)cn2)c(NC2CCC(O)CC2)n1 (configuration not stated),Potency,[1],inactive
same,Potency,[3],632 nM (active) and 1.15 µM (active)
CC[C@@H](C)[C@@H]1OC2(C=C[C@H]1C)C[C@@H]1C[C@H](C/C=C(\C)[C@H](O[C@H]3C[C@H](OC)[C@H](O[C@H]4C[C@H](OC)[C@H](NC(C)=O)[C@H](C)O4)[C@H](C)O3)[C@H](C)/C=C/C=C3\CO[C@H]4[C@H](O)C(C)=C[C@@H](C(=O)O1)[C@@]34O)O2 (some centres not stated),Potency,[2],8.01 µM (active)
CCCC1(CCC)CCC2(CCN(CCCN(CC)CC)C2)CC1,Potency,[4],50.1 µM (active)
same,Potency,[2],2.63 µM (active)
same,Potency,[3],2.09 µM (active)
C/C(=N\N=C(N)N)c1cc(NC(=O)CCCCCCCCC(=O)Nc2cc(/C(C)=N/N=C(N)N)cc(/C(C)=N/N=C(N)N)c2)cc(/C(C)=N/N=C(N)N)c1,Potency,[4],20 µM (active)
same,Potency,[2],11.5 µM (active)
same,Potency,[3],11.5 µM (active)
same,activity,[5],-85.9%
same,Potency,[6],27.1 µM (active)
same,activity,[7],-74.6%
same,activity,[8],-75.4%
CC(C)(O)c1ccc2c(c1)ncn2-c1cccc(-c2ccccc2C#N)c1,Potency,[1],2.13 µM (active)
same,activity,[5],-35.9%
same,Potency,[6],27.1 µM (active)
same,activity,[7],-41.8%
same,activity,[8],-37.6%
C/C=C(/C)C(=O)OC1CC(C)(C)CC2C3=CCC4C5(C)CCC(O[C@@H]6O[C@H](C(=O)O)[C@@H](O)[C@H](O)[C@H]6O[C@@H]6O[C@H](CO)[C@H](O)[C@H](O[C@@H]7OC[C@H](O)[C@H](O)[C@H]7O[C@@H]7O[C@H](CO)[C@@H](O)[C@H](O)[C@H]7O)[C@H]6O)C(C)(C)C5CCC4(C)C3(C)C(O)C(O)C12CO (some centres not stated),Potency,[2],2.18 µM (active)
CCOc1ccc(-n2c([C@@H](C)N(Cc3cccnc3)C(=O)Cc3ccc(OC(F)(F)F)cc3)nc3ncccc3c2=O)cc1,Potency,[1],0.952 µM (active)
same,Potency,[3],18.3 µM (active)
COc1ccc(N(C(=O)Nc2c(C)cccc2C)c2cc(Nc3ccc(N4CCN(C)CC4)cc3)ncn2)c(OC)c1,Potency,[1],13.5 µM (active)
same,Potency,[2],10.3 µM (active)
same,activity,[5],-5.96%
same,"activity change, negative = inhibition",[6],0%
same,activity,[7],-36.9%
same,activity,[8],-7.92%
C/C=C/C=C/C(=O)O[C@@H]1C=C2COC(=O)[C@]2(O)[C@@]2(C)CCCC(C)(C)[C@H]12,Potency,[2],inactive
COc1cccc(-c2cn(-c3ccc(CCN4CCC(O)CC4)cc3)c3ncnc(N)c23)c1,Potency,[4],35.5 µM (active)
same,Potency,[2],1.63 µM (active)
same,Potency,[3],1.83 µM (active)
same,activity,[5],-79.5%
same,Potency,[6],24.1 µM (active)
same,activity,[7],-80.6%
same,activity,[8],-84.3%
C/C=C/C=C/C=C/C(=O)O[C@@H]1C=C2COC(=O)[C@]2(O)[C@@]2(C)CCCC(C)(C)[C@H]12,Potency,[4],inactive
same,Potency,[2],2.82 µM (active)
COC1CC(O[C@H]2CC[C@]3(C)C4CC[C@@]5(C)C(=O)[C@]4(CC[C@@H]3C2)CC[C@@H]5C2=CC(=O)OC2)OC(C)C1OC1OC(COC2OC(CO)C(O)C(O)C2O)C(O)C(O)C1O (some centres not stated),Potency,[2],1.54 µM (active)
CCCCCCCCC(=O)N[C@H](CN1CCCC1)[C@H](O)c1ccc2c(c1)OCCO2,Potency,[2],23 µM (active)
O=C(Nc1ccnc(NC(=O)C2CC2)c1)c1c(Cl)cccc1Cl,Potency,[2],2.95 µM (active)
O=C([C@@H]1CCCN(c2ccc3[nH]c(C4(n5cc(Cl)cn5)CC4)nc3n2)C1)N1CCCC1,Potency,[4],inactive
same,Potency,[3],inactive
same,activity,[5],-0.433%
same,"activity change, negative = inhibition",[6],0%
same,activity,[7],0.992%
same,activity,[8],0.881%
O=S(=O)(Nc1cc(Cl)c(Oc2cnc3ccccc3c2)c(Cl)c1)c1ccc(Cl)cc1Cl,Potency,[1],3.01 µM (active)
same,activity,[5],-8.48%
same,Potency,[6],34.1 µM (active)
same,activity,[7],-47.5%
same,activity,[8],-24%
C=C1C(=O)O[C@@H]2C[C@]3(C)[C@@H](CCC(C)O)[C@@H]3C[C@H]12 (some centres not stated),Potency,[2],18.3 µM (active)
CN1CC2CN(c3ccc4oc5ccccc5c(=O)c4c3)CC2C1 (configuration not stated),Potency,[1],inactive
same,Potency,[3],12.6 µM (active)
Cn1cc(-c2ccc3c(c2)CCN3C(=O)Cc2cccc(C(F)(F)F)c2)c2c(N)ncnc21,Potency,[1],12 µM (active)
same,Potency,[3],inactive
C[C@@]12C(=O)N(c3ccc(C(=O)Nc4cccc5cccnc45)cc3)C(=O)[C@@H]1[C@@H]1C=C[C@H]2C1,Potency,[2],inactive
